From PubChem
PME-1 primary = PME-1 (human) inhibition; Q9Y570; hit rate 0.53% among 320,000; inhibition, % at 5.9 µM; recombinant PME-1, FP-Rh probe fluorescence polarization;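 active = inhibition above the campaign mean of all compounds plus 3 SD, cut at about 26% in these data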;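 also: competitive labeling of PME-1 active site by serine hydrolase directed probe; inhibitors block probe labeling so polarization falls and inhibition rises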
PP5 inh = inhibitors of human protein phosphatase 5 (PP5) | P53041 | purified PP5c, OMFP substrate fluorescence | inhibition, % at 6.7 µM | hit rate 0.18% among 320,000;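 active = inhibition above the campaign's mean inhibition across all tested compounds plus 3 SD, cut at about 9.5% in these data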
PP1 inh = PP1-alpha (human) inhibition in PP5 counter-screen | purified PP1alpha, OMFP fluorescence | inhibition, % at 6.7 µM | hit rate 0.9% among 320,000;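 active = inhibition above the mean inhibition of all tested compounds plus 3 SD, computed separately for each screening campaign, cut at about 15% in these data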
Target sequence (P62136 whole entry, looked up): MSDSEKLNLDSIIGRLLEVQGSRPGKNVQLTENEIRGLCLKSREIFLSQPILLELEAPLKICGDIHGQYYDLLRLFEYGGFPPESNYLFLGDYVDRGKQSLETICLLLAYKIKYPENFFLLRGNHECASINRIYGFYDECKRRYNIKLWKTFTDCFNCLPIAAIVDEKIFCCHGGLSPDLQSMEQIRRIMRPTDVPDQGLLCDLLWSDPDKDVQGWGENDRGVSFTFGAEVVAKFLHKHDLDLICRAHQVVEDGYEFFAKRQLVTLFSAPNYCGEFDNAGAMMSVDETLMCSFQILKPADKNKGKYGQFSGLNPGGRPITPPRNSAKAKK
LYPLA2 counter = blocks human lysophospholipase 2, a PME1 counter-screen; recombinant LYPLA2, FP-Rh probe fluorescence polarization; inhibition, % at 5.9 µM; hit rate 0.38% among 320,000;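 active = inhibition above the screen-wide mean plus 3 SD, limit set per campaign, cut at about 26% in these data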
Target sequence (O95372 whole entry, looked up): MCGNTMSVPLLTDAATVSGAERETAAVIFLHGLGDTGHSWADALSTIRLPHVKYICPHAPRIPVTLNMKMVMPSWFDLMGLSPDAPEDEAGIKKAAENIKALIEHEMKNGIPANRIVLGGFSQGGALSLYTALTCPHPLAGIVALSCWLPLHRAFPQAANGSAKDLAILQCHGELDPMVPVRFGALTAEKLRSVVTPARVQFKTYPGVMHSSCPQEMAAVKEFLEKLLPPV
LYPLA1 counter = counter-screen for PME1 inhibitors: inhibitors of human LYPLA1; AID 2174; inhibition, % at 5.9 µM; hit rate 0.16% among 320,000; recombinant LYPLA1, FP-Rh probe fluorescence polarization;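 active = inhibition above the mean of all tested compounds plus 3 SD, set per campaign, cut at about 14% in these data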;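 also: inhibitors block serine hydrolase probe labeling of LYPLA1 so polarization falls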
Fam108B inh = counter-screen for RBBP9 inhibitors: inhibitors of mouse Fam108B | recombinant Fam108B, FP-Rh probe fluorescence polarization | inhibition, % at 9.51 µM | hit rate 0.33% among 300,000 | AID 1947;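 active = inhibition above the screen mean inhibition plus 3 SD, computed separately per campaign, cut at about 18% in these data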;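 also: inhibitors lower polarization as less probe binds the enzyme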
PP5 inh confirm = confirmation of human PP5 phosphatase inhibitors; inhibition, % at 6.7 µM; hit rate 22% among 460; Purified PP5, fluorogenic phosphatase substrate, fluorescence; shares compounds with PP5 inh; AID 2331; in the data active = inhibition above about 9.5%
PP1 inh counter = counter-screen for PP5 inhibitors: human PP1 phosphatase inhibition. shares compounds with PP5 inh. hit rate 4% among 460. PP1 enzyme, fluorescent phosphatase substrate. inhibition, % at 6.7 µM; in the data active = inhibition above about 16%
LYPLA1 confirm = LYPLA1 (human) inhibition, confirmation counter-screen; recombinant LYPLA1, FP-Rh probe fluorescence polarization; shares compounds with LYPLA1 counter; hit rate 69% among 480; inhibition, % at 5.9 µM; AID 2233;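 active = mean inhibition across replicates above the hit cutoff set in the primary screen, cut at about 15% in these data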;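 also: loss of FP-Rh probe labeling of LYPLA1 seen as lower polarization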
LYPLA2 conf = LYPLA2 (human) inhibition, confirmation counter-screen | shares compounds with LYPLA2 counter | recombinant LYPLA2, FP-Rh probe fluorescence polarization | inhibition, % at 5.9 µM | hit rate 72% among 1,100 | AID 2232;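 active = mean inhibition across replicates above the hit cutoff set in the primary screen, cut at about 26% in these data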;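 also: blocked labeling of the enzyme by serine hydrolase FP-Rh probe lowers polarization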
Large screens that a line does not name were inactive (follow-up assays come after a bar, where shown). An excerpt weighted towards active compounds, which were near 1.8% of everything screened.

Cc1ccc(S(=O)(=O)N2CCN(S(=O)(=O)c3c(C)n[nH]c3C)CC2)cc1C	PP5 inh 16 (no result: Fam108B inh) | PP5 inh confirm inactive | PP1 inh counter inactive
O=c1[nH]nc(CNc2ccc(O)cc2)c2ccccc12	PME-1 primary 45, LYPLA2 counter 34, LYPLA1 counter 16 | LYPLA1 confirm inactive | LYPLA2 conf inactive
Cc1cccc(NC(=O)C2CCN(S(C)(=O)=O)CC2)c1C	PP5 inh 10.6 | PP5 inh confirm inactive | PP1 inh counter inactive
O=C(c1ccccc1)N(NC(=O)C(O)(c1ccccc1)c1ccccc1)c1cccc(F)c1	none
O=C(COCC(=O)Nc1cccc(C(F)(F)F)c1)Nc1cccc(C(F)(F)F)c1	PP5 inh 10.1 | PP5 inh confirm 10.2 | PP1 inh counter inactive
CCOc1ccc(S(=O)(=O)NCc2ccc3c(c2)OCO3)cc1NC(C)=O	none
Cc1cc(OCCOCCNCc2ccccc2)ccc1C(C)C	none
Cc1ccc(S(=O)(=O)Nc2c(Cl)c(Cl)c(O)c3ccccc23)cc1	none
CSCCC(=O)N1CCC(n2nccc2NC(=O)c2ccc3c(c2)OCO3)CC1	none
O=C(Nc1ccc(O)cc1)C1CCCO1 (stereo unspecified)	PP5 inh 10.8 | PP5 inh confirm inactive | PP1 inh counter inactive
COc1ccc(/C=C2\Sc3ccc(C(=O)NCc4cccnc4)cc3N(C)C2=O)cc1OC	LYPLA2 counter 28 | LYPLA2 conf inactive
CCOC(=O)CC1CCCCN1C(=O)c1ccc2nc(CCOC)oc2c1 (stereo unspecified)	none
COc1ccccc1NC(=O)C1C2C=CC(O2)C1C(=O)O (stereo unspecified)	PP5 inh 15 | PP5 inh confirm inactive | PP1 inh counter inactive
CCOc1ccc2nc(N3CCCCCC3)sc2c1	none
COC(=O)CCC(=O)OC1(C)C(=O)C=C2C=C(C3CC3)N(c3ccccc3)C=C2C1=O (stereo unspecified)	PP5 inh 11.0 | PP5 inh confirm 30.1 | PP1 inh counter inactive
Cc1ccc(C(=O)NC(C)c2ccccc2)o1 (stereo unspecified)	PP5 inh 11 | PP5 inh confirm inactive | PP1 inh counter inactive
COC(=O)N/N=C/c1cn(CCOc2cccc(OC)c2)c2ccccc12	none
Cc1nnc(NC(=O)C2C3C=CC(O3)C2C(=O)O)s1 (stereo unspecified)	PP5 inh 16 | PP5 inh confirm 16 | PP1 inh counter inactive
Cc1ccc(NC2=C/C(=N/S(=O)(=O)c3cccs3)c3ccccc3C2=O)cc1	none
CCCCCNC(=O)CC1Nc2c3ccccc3nc(=S)n2C1=O (stereo unspecified)	PP5 inh 9.9 | PP5 inh confirm inactive | PP1 inh counter inactive
O=C(NCc1ccccc1)C(c1c(F)cccc1Cl)N(C(=O)c1csnn1)C1CC1 (stereo unspecified)	none
O=C(N/N=C\c1c(O)ccc2ccccc12)c1ccc(Cn2cccn2)o1	PP5 inh 18.5 | PP5 inh confirm inactive | PP1 inh counter inactive
COC(=O)C1=C(CSc2nccn2C)NC(=O)NC1c1cc(C)ccc1C (stereo unspecified)	PP5 inh 9.9 | PP5 inh confirm inactive | PP1 inh counter inactive
Cc1nc(NC(=O)c2ccccc2)sc1-c1csc(Nc2cccc(F)c2)n1	none
CN(C)S(=O)(=O)c1ccc2c(c1)nc(CCC(=O)NCCc1ccc(Cl)cc1)n2C	none
COc1ccc(NC(=O)CCCN2C(=O)CN(C)C2=O)cc1Cl	none (no result: Fam108B inh)
Cc1cc(-c2n[nH]c(=S)n2/N=C/c2ccc(Br)s2)n[nH]1	none
O=C(ON=C1CCN(c2ccc([N+](=O)[O-])cc2)CC1)c1ccccc1	PP5 inh 9.7, LYPLA2 counter 36.6 | PP5 inh confirm inactive | PP1 inh counter inactive | LYPLA2 conf 35.4
CCOC(=O)C(NC(=O)Nc1ccc(O)cc1)(c1ccccc1)C(F)(F)F (stereo unspecified)	PP5 inh 11 | PP5 inh confirm inactive | PP1 inh counter inactive
O=C(Nc1ccc(C2CCCCC2)cc1)C1CCN(c2ncccn2)CC1	PP5 inh 10.2 | PP5 inh confirm inactive | PP1 inh counter inactive
NNC(=S)NCc1ccccc1	none
COc1cc(C(C)=O)ccc1COc1ccc(C(=O)O)cc1OC	PP5 inh 11 | PP5 inh confirm inactive | PP1 inh counter inactive
CC(=O)c1ccc(S(=O)(=O)N2CCN(c3nc(-c4cccnc4)nc4ccccc34)CC2)cc1	none (no result: Fam108B inh)
O=C(CN1CCN(Cc2cccc(F)c2)CC1)NCc1ccccc1	none
COc1ccc(-c2nc(CS(=O)(=O)CC(=O)NC3CCC(C)CC3)c(C)o2)cc1 (stereo unspecified)	none
Cc1cccc(NC(=O)C2C3C=CC(C4CC34)C2C(=O)O)c1 (stereo unspecified)	none
COc1ccc(-c2cc(-c3c(O)c(OC)c4occc4c3OC)[nH]n2)cc1	PME-1 primary 33, PP5 inh 11 | PP5 inh confirm inactive | PP1 inh counter inactive
CCn1c(CSc2ncn[nH]2)nc2cc(C(=O)O)ccc21	none
COc1ccccc1NC(=O)Cn1nc(-c2ccncc2)nc1SCC(=O)NC1CCCC1	PP5 inh 10.6 | PP5 inh confirm inactive | PP1 inh counter inactive
COc1ccc(-c2cn(-c3ccc(Cl)cc3)c3[n+]2CCCCC3)cc1	PP5 inh 18.7 | PP5 inh confirm inactive | PP1 inh counter inactive
Cc1cc(C)cc(OCC(=O)N(C)CC(=O)Nc2ccc(Cl)c(C(F)(F)F)c2)c1	PP5 inh 10.4 (no result: Fam108B inh) | PP5 inh confirm inactive | PP1 inh counter inactive
COC(=O)c1ccc(NC(=O)C2C3C=CC(O3)C2C(=O)O)cc1 (stereo unspecified)	PP5 inh 21 | PP5 inh confirm inactive | PP1 inh counter inactive
COC(=O)c1sc2cc(C(F)(F)F)cnc2c1-c1cccnc1	PP5 inh 12 | PP5 inh confirm inactive | PP1 inh counter inactive
CCc1nnc(NC(=O)CCC(=O)NC2CCCC2)s1	none
CSc1ccccc1OCc1cc(C(=O)N2CCSCC2)no1	none
Cc1ccc(NC(=O)N2C3CCCC2CC(NC(=O)C(C)(C)C)C3)cc1 (stereo unspecified)	none
COC(=O)CCC(=O)OC1(C)C(=O)C=C2C=C(C3CC3)N(CCc3ccccn3)C=C2C1=O (stereo unspecified)	PP5 inh 11.3 | PP5 inh confirm 41.9 | PP1 inh counter 19.3
Cc1ccc(NC(=O)C2C3C=CC(O3)C2C(=O)O)c(C)c1 (stereo unspecified)	PP5 inh 18 | PP5 inh confirm inactive | PP1 inh counter inactive
